Tests used:
[1] = molecular target: T1, Ephrin type-A receptor 3 (Homo sapiens) (UniProt P29320); conditions: at 10 µM
T1 sequence (whole entry): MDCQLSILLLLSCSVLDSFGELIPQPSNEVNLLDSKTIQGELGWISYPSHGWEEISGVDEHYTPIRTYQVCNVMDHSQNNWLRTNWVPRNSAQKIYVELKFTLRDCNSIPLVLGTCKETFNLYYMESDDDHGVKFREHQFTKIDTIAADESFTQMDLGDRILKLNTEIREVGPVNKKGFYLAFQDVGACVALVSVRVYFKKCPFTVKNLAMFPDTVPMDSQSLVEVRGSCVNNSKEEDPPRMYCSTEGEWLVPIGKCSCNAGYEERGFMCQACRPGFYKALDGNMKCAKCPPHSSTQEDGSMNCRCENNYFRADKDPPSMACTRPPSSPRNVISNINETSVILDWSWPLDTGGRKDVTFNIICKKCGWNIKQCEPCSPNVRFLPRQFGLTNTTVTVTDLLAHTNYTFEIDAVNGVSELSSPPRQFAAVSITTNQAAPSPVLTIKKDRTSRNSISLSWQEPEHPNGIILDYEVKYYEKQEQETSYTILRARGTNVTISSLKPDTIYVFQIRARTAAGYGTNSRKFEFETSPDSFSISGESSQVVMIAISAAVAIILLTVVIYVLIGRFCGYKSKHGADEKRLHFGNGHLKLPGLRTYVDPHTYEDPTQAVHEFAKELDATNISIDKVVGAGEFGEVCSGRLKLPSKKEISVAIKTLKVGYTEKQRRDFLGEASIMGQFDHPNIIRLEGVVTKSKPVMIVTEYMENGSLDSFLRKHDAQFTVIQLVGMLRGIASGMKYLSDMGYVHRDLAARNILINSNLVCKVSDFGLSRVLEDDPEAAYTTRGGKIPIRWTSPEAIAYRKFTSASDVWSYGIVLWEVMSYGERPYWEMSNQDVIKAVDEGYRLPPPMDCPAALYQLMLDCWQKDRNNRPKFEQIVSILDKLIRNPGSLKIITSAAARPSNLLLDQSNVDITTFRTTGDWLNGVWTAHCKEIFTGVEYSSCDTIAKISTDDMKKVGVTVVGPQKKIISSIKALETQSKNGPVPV

[2] = molecular target: Ephrin type-A receptor 4 (Homo sapiens) (UniProt P54764); conditions: at 1 µM
[3] = molecular target: Ephrin type-A receptor 4 (Homo sapiens) (UniProt P54764); conditions: at 10 µM
[4] = molecular target: Ephrin type-A receptor 5 (Homo sapiens) (UniProt P54756); conditions: at 1 µM
[5] = molecular target: Ephrin type-A receptor 5 (Homo sapiens) (UniProt P54756); conditions: at 10 µM
[6] = molecular target: Ephrin type-A receptor 7 (Homo sapiens) (UniProt Q15375); conditions: at 1 µM
[7] = molecular target: Ephrin type-A receptor 7 (Homo sapiens) (UniProt Q15375); conditions: at 10 µM
[8] = molecular target: T2, Ephrin type-A receptor 8 (Homo sapiens) (UniProt P29322); conditions: at 1 µM
T2 sequence (whole entry): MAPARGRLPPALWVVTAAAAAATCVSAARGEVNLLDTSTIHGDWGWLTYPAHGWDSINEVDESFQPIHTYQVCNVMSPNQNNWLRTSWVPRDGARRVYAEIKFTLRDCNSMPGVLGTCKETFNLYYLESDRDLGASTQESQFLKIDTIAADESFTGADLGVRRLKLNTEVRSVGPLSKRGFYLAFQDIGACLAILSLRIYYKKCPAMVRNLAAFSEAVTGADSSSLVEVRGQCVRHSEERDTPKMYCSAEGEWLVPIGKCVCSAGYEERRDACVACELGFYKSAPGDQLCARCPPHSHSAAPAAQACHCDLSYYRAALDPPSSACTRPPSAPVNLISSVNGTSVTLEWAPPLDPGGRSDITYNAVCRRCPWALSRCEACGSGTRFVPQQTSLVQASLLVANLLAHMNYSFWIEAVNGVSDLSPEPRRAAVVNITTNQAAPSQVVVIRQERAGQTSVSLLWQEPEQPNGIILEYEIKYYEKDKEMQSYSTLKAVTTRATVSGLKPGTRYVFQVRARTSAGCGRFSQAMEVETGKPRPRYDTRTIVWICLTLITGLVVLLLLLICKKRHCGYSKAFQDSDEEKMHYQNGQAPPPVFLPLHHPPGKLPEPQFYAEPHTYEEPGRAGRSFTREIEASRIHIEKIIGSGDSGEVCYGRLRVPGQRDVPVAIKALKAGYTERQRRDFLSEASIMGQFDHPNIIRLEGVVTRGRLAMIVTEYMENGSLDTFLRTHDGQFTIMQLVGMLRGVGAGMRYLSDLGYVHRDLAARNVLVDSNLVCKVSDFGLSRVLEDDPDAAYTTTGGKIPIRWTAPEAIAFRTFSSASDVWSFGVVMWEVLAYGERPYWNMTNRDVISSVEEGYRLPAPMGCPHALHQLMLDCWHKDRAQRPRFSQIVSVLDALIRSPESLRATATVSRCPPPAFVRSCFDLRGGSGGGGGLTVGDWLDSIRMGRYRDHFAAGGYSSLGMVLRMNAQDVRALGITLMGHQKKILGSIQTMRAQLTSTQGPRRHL

[9] = molecular target: T2, Ephrin type-A receptor 8 (Homo sapiens); conditions: at 10 µM
[10] = molecular target: T3, Ephrin type-B receptor 1 (Homo sapiens) (UniProt P54762); conditions: at 1 µM
T3 sequence (whole entry): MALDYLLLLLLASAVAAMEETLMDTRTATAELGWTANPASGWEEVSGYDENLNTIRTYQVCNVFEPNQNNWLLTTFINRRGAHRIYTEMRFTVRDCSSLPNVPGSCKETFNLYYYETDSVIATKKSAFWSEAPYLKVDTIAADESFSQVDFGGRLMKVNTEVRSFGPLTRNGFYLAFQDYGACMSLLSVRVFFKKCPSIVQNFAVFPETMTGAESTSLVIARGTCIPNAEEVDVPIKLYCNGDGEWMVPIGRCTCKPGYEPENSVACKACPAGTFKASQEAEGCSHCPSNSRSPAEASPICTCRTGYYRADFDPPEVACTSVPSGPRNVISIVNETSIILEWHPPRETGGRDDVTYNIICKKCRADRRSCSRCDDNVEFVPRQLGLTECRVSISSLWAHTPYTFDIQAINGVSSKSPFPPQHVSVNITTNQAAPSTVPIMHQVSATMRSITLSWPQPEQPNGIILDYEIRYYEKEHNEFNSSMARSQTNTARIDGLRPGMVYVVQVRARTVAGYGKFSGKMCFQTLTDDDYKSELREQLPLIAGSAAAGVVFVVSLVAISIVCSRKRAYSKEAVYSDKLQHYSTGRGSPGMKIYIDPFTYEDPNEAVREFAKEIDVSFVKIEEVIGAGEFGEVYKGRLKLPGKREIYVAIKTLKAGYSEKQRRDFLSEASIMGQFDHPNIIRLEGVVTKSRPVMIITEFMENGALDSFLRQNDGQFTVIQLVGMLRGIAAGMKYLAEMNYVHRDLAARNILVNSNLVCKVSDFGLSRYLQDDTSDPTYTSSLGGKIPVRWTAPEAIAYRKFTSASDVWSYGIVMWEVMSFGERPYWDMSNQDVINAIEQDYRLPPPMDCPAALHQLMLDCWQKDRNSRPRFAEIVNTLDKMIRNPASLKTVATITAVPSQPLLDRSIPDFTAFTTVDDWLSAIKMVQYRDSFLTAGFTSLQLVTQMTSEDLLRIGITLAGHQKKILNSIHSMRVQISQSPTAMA

[11] = molecular target: T3, Ephrin type-B receptor 1 (Homo sapiens); conditions: at 10 µM
[12] = molecular target: T4, Ephrin type-B receptor 2 (Homo sapiens) (UniProt P29323); conditions: at 1 µM
T4 sequence (whole entry): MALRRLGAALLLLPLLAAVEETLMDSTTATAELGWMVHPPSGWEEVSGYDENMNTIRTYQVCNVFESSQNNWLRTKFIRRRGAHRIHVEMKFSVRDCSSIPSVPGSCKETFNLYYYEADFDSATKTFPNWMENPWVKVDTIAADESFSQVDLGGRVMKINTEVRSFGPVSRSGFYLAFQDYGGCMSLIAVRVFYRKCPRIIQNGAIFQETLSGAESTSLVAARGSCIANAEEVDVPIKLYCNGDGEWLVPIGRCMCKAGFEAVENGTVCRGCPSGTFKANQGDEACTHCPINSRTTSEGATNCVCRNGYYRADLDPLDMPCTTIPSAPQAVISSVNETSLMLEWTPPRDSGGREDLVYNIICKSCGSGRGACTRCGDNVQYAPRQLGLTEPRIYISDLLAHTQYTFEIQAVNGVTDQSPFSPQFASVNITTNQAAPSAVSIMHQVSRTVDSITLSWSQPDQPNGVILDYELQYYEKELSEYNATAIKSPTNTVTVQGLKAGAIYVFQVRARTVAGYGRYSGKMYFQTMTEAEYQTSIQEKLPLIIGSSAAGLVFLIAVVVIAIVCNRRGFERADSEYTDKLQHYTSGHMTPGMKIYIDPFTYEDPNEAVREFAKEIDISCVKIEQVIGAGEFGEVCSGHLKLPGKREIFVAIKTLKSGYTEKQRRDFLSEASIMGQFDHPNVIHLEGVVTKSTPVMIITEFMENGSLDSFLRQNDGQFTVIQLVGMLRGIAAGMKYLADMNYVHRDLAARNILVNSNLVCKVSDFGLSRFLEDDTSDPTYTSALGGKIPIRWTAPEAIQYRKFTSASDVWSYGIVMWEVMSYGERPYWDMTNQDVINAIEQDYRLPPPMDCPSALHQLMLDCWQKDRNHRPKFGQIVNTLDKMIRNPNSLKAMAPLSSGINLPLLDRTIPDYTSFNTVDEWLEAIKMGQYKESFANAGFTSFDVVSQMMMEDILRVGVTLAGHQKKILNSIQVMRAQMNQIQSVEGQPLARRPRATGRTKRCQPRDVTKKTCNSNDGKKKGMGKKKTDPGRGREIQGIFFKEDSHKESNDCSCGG

[13] = molecular target: T4, Ephrin type-B receptor 2 (Homo sapiens); conditions: at 10 µM
[14] = molecular target: T5, Ephrin type-B receptor 3 (Homo sapiens) (UniProt P54753); conditions: at 1 µM
T5 sequence (whole entry): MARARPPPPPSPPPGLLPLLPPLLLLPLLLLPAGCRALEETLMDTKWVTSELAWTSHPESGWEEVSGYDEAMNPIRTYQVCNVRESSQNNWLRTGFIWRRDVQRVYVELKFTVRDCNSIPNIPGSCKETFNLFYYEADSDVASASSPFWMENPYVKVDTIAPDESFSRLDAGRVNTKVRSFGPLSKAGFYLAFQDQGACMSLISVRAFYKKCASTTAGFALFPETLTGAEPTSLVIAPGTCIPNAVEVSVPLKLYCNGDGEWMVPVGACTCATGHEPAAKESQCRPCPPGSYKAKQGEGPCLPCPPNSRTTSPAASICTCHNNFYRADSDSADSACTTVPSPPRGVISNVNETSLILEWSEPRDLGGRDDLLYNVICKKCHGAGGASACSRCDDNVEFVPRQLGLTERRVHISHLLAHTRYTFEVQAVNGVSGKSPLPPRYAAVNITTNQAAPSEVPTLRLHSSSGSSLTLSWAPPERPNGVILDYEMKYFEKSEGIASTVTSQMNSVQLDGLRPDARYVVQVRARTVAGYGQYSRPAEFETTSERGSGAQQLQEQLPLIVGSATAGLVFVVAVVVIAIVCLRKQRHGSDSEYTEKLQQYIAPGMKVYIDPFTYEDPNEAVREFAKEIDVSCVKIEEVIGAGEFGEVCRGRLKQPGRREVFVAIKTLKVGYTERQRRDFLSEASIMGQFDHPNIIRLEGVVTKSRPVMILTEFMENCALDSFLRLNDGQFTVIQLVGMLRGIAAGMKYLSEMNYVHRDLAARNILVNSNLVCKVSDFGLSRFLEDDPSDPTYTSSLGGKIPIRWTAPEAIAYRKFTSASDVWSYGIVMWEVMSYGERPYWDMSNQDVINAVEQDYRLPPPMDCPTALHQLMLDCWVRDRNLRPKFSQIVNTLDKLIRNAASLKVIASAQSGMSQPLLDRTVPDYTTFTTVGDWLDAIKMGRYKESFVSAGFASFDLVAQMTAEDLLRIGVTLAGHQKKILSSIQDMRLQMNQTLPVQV

[15] = molecular target: T5, Ephrin type-B receptor 3 (Homo sapiens); conditions: at 10 µM
[16] = molecular target: T6, Ephrin type-B receptor 4 (Homo sapiens) (UniProt P54760); conditions: at 1 µM
T6 sequence (whole entry): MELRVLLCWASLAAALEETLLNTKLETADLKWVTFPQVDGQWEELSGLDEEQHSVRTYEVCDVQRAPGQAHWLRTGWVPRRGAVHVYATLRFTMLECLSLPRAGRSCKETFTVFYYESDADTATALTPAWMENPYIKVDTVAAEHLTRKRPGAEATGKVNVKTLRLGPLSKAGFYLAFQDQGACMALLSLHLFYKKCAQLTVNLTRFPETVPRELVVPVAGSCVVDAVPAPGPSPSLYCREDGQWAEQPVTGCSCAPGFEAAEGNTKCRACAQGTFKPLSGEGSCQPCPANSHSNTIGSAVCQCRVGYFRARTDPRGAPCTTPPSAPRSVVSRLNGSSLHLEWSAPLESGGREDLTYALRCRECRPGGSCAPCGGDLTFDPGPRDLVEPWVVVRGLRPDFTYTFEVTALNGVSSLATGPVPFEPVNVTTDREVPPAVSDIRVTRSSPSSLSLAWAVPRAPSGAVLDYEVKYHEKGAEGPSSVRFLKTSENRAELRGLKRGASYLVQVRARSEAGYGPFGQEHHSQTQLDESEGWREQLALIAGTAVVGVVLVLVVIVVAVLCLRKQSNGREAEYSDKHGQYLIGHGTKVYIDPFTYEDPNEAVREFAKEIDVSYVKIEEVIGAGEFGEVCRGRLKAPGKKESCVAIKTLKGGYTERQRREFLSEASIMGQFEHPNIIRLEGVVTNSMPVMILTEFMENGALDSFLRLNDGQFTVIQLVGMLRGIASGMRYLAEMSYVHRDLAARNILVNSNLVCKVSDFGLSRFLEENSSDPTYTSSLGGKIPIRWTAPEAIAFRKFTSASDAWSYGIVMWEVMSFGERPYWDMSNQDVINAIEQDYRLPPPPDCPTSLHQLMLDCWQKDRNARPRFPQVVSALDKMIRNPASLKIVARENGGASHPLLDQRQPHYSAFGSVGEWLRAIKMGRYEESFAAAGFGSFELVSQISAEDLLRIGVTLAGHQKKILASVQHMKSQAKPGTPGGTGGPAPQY

[17] = molecular target: T6, Ephrin type-B receptor 4 (Homo sapiens); conditions: at 10 µM
[18] = molecular target: Receptor tyrosine-protein kinase erbB-4 (Homo sapiens) (UniProt Q15303); conditions: at 1 µM
[19] = molecular target: Receptor tyrosine-protein kinase erbB-4 (Homo sapiens) (UniProt Q15303); conditions: at 10 µM
[20] = molecular target: Focal adhesion kinase 1 (Homo sapiens) (UniProt Q05397); conditions: at 1 µM

Sequence of Ephrin type-A receptor 7 (Homo sapiens) (Q15375 28-998 limits assumed): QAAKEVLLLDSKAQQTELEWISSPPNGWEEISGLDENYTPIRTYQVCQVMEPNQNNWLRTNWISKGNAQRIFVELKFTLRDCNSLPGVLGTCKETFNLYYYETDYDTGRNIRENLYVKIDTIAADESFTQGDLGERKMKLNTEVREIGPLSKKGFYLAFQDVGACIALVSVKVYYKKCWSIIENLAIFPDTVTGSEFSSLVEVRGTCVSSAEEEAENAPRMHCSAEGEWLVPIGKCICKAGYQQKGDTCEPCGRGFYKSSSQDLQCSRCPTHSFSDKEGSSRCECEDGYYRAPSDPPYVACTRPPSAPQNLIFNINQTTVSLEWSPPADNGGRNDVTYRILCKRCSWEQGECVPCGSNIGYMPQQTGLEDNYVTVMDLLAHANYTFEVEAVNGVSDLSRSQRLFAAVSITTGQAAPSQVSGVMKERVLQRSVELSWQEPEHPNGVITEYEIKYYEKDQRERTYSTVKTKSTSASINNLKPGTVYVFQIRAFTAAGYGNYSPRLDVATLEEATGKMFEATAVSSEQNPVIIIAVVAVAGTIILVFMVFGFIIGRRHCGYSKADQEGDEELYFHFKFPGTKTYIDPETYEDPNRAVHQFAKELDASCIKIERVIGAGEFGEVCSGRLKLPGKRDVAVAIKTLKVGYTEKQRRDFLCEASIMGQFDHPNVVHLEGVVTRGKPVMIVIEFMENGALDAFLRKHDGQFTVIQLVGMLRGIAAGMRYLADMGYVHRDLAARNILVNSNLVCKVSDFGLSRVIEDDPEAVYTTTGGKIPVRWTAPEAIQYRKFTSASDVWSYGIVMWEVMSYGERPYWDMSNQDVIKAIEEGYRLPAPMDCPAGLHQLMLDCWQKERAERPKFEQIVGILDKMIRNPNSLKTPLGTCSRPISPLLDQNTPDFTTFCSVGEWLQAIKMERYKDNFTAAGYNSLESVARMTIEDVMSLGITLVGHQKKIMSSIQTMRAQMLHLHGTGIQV
Sequence of Receptor tyrosine-protein kinase erbB-4 (Homo sapiens) (Q15303 whole entry): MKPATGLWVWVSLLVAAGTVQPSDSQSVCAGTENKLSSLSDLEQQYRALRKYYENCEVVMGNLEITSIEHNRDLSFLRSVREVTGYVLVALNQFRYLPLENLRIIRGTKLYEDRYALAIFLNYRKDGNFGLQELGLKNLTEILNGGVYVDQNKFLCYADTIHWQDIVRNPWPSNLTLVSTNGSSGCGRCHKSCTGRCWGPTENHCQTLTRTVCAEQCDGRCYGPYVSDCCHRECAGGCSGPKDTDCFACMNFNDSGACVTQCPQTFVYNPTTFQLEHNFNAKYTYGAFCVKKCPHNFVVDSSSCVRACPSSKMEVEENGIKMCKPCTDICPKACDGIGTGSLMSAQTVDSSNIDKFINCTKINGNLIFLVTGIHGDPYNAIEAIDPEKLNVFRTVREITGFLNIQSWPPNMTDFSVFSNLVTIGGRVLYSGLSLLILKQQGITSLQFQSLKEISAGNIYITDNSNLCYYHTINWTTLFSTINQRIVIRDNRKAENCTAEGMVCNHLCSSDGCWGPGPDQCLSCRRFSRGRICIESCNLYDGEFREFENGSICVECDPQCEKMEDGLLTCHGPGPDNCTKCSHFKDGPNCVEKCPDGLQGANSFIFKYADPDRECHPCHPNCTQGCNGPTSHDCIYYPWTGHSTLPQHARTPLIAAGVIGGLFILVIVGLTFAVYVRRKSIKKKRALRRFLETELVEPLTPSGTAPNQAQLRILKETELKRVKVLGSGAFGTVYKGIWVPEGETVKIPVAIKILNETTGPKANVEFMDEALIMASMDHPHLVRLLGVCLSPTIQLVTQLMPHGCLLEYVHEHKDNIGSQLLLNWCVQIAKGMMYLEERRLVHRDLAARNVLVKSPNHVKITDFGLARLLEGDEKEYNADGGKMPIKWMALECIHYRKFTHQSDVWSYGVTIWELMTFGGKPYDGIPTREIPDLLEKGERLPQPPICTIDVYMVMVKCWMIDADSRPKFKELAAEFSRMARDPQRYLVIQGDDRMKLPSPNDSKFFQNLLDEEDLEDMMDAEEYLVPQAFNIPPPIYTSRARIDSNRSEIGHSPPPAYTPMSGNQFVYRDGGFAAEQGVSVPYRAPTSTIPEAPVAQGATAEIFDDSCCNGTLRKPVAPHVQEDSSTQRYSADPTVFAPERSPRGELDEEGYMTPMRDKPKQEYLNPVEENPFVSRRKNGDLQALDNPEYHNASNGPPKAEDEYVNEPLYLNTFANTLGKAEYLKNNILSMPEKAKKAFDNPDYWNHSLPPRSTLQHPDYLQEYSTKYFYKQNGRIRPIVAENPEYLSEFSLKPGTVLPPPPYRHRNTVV
Sequence of Ephrin type-A receptor 5 (Homo sapiens) (P54756 whole entry): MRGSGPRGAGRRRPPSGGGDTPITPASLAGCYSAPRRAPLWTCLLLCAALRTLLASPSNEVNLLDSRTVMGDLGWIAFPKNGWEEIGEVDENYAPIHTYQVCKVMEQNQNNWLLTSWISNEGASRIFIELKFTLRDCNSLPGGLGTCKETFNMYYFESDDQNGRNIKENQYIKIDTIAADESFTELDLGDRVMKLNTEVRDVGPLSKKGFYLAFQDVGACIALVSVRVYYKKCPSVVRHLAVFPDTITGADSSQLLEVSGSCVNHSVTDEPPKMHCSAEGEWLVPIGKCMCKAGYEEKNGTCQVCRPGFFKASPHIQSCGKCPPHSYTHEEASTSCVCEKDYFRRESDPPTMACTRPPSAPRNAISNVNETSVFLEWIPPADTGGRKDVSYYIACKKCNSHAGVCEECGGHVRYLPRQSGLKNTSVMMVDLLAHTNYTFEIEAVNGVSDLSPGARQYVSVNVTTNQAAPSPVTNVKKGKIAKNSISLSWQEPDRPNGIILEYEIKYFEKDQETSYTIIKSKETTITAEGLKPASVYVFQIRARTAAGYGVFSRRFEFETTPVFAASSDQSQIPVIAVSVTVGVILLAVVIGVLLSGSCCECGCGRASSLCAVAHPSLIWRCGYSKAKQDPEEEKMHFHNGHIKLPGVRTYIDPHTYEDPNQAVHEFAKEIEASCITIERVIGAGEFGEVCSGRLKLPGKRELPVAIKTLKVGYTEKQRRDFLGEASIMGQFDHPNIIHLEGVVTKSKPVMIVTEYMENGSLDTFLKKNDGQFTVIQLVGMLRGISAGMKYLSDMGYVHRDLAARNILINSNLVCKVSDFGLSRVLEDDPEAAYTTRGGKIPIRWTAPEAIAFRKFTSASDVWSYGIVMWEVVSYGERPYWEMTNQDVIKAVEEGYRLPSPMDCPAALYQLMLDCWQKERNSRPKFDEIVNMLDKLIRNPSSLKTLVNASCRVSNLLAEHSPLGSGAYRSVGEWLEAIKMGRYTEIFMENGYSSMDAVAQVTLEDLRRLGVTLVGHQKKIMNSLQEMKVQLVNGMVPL
Sequence of Ephrin type-A receptor 4 (Homo sapiens) (P54764 whole entry): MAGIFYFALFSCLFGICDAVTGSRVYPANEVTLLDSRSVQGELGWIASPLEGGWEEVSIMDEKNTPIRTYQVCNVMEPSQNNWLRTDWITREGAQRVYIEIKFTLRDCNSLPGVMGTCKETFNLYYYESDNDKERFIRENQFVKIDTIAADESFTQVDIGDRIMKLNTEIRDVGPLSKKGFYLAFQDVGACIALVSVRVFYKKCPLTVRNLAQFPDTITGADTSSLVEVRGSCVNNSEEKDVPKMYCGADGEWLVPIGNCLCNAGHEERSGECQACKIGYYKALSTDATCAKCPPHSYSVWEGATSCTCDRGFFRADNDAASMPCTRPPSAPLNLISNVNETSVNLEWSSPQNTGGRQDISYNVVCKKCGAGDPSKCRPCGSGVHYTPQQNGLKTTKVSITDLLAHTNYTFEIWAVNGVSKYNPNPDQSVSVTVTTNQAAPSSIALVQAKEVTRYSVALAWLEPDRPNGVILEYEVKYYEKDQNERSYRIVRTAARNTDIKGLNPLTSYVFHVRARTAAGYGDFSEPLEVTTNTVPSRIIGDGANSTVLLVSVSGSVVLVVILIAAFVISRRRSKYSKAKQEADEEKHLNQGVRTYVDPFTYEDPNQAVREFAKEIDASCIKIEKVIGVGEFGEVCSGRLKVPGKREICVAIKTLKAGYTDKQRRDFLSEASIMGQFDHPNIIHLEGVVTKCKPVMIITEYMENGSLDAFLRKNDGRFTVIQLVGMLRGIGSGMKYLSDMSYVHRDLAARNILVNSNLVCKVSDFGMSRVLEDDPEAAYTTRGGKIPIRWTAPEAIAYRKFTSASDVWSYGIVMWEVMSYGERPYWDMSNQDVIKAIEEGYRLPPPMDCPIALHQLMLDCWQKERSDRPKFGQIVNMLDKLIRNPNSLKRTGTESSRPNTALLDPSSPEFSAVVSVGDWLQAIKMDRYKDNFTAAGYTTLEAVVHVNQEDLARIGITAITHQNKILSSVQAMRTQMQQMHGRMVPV

## Cc1nc2cc3nc(-c4cccs4)cnc3cc2n1C
[1]
  residual activity: 94%
[2]
  residual activity: 115%
[3]
  residual activity: 96%
[4]
  residual activity: 107%
[5]
  residual activity: 114%
[6]
  residual activity: 104%
[7]
  residual activity: 90%
[8]
  residual activity: 111%
[9]
  residual activity: 96%
[10]
  residual activity: 103%
[11]
  residual activity: 91%
[12]
  residual activity: 117%
[13]
  residual activity: 107%
[14]
  residual activity: 107% (inactive)
[15]
  residual activity: 124%
[16]
  residual activity: 108%
[17]
  residual activity: 119%
[18]
  residual activity: 116%
[19]
  residual activity: 113%
[20]
  residual activity: 80%
